Results from ChEMBL document CHEMBL1157539, “Thousands of chemical starting points for antimalarial lead identification” (Nature, 2010).

Columns and labels:
Assay type in all cases: functional
Plasmodium falciparum [1] = assay: GSK_TCMDC: Inhibition of Plasmodium falciparum 3D7 in whole red blood cells, using parasite LDH activity as an index of growth. Test compounds present at 2uM
Plasmodium falciparum [2] = assay: GSK_TCMDC: Inhibition of Plasmodium falciparum Dd2 in whole red blood cells, using parasite LDH activity as an index of growth. Test compounds present at 2uM
HepG2 = assay: GSK_TCMDC: Percent inhibition of human HepG2 cell line. Test compounds present at 10uM.

Structure (SMILES)	Inhibition (Plasmodium falciparum [1]) [%]	Inhibition (Plasmodium falciparum [2]) [%]	Inhibition (HepG2) [%]
CC(=O)c1ccc(N2C(=O)C3C(Cc4ccc(OC(C)(C)C)cc4)NC4(C(=O)N(Cc5ccc(C(C)(C)C)cc5)c5ccccc54)C3C2=O)cc1 (stereo not given)	86	81	13
CCCn1cc2c(ccc3nc(N)nc(N)c32)n1	95	0	65
Cn1cccc1CCNCc1ccc(-c2cccc(-c3nc4ccccc4[nH]3)c2)cc1.O=C(O)C(F)(F)F	88	66	1
O=[N+]([O-])c1cccc(NC(=S)N2CCCN(Cc3ccc(Cl)cc3Cl)CC2)c1	94	50	3
Cc1c2ccncc2c(C)c2c1[nH]c1cc(Cc3ccccc3)c(O)cc12	100	99	99
Cc1cc(C)c2nc(N3CCC(C(=O)NCCCN4CCC(N5CCCCC5)CC4)CC3)sc2c1	99	34	99
COc1cccc(NC(=O)NC2CCN(c3ccnc(Nc4ccc(F)cc4)n3)C2)c1 (stereo not given)	100	71	9
CCc1cn2c3c(cc(C(=O)N[C@@H](Cc4ccccc4)[C@H](O)CNC4CC4)cc13)N(CC)S(=O)(=O)CC2.O=CO	98	99	13
CN1CCC(NCc2ccc(-c3cccc(S(=O)(=O)NCc4ccccc4)c3)cc2)CC1.O=C(O)C(F)(F)F	100	94	72
COc1ccc2[nH]c(C)cc(=NN=Cc3cccc(F)c3)c2c1	100	100	2
